What is called AC50 is the midpoint of the concentration-response curve, whichever way the signal moves.

Results filed as inconclusive are left out. Active and inactive are the calls of the source. Rule for the calls: active = hit-call score of the fitted dose curve at least 0.9, where 1 is the maximum; inconclusive = response in the unintended direction; inactive = score below 0.9.

For test [1], the target named is human Dopamine Receptor D4.4 (DRD4.4), DRD4 (gene 1815) (UniProt P21917). Kind of test: NVS_GPCR_hDRD4.4: NovaScreen (NVS) G Protein-Coupled Receptor Assay for human Dopamine Receptor D4.4 (DRD4.4) (AID 2283264). An outline of the steps:
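Filter-binding assay with a tritiated or iodinated ligand, cell-free receptor prepared from CHO, 1 hour. Loss of bound radioactivity versus DMSO; single 25 uM duplicate screen, then concentration-response for actives.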

Test [2] deals with human Neurokinin, NK2 Receptor, TACR2 (gene 6865) (UniProt P21452). Description: NVS_GPCR_hNK2: NovaScreen (NVS) G Protein-Coupled Receptor Assay for human Neurokinin, NK2 Receptor (AID 2283278).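 Note: actives reduce bound radioligand signal relative to DMSO baseline.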 An outline of the steps:
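Radioligand binding on membranes from CHO cells expressing receptor, filter-based scintillation read 4 h after dosing. Initial duplicate screen at 25 uM, actives in concentration series; loss of signal versus DMSO.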

The target of test [3] is Type-1 angiotensin II receptor (Homo sapiens) (UniProt P30556). Kind of test: NVS_GPCR_hAT1: NovaScreen (NVS) G Protein-Coupled Receptor Assay for human Angiotensin II receptor type 1 (AT1) (AID 2283263). In short, it runs like this: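 Hits from a 25 uM duplicate screen (threshold e.g. 30% inhibition) were run in concentration-response with 50 uM top concentration. Displacement of specific radioligand from KAN-TS membrane preparations measured after 3 h by filter scintillation, DMSO as baseline.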
Chain of Type-1 angiotensin II receptor (Homo sapiens) (P30556 whole entry, looked up): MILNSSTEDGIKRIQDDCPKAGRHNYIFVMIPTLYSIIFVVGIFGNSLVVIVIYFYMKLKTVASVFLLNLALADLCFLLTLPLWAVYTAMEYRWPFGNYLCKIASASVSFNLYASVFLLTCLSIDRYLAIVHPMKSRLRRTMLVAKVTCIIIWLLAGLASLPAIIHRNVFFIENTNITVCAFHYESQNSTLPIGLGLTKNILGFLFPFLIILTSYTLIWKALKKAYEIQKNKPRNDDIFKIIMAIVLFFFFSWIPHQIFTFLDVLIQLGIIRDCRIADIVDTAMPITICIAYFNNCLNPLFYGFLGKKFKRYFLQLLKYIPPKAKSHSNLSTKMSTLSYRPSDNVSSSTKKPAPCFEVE

Test [4] has as its target human Endothelin Receptor Type B (ETB), EDNRB (gene 1910) (UniProt P24530). Kind of test: NVS_GPCR_hETB: NovaScreen (NVS) G Protein-Coupled Receptor Assay for human Endothelin Receptor Type B (ETB) (AID 2283267). In short, it runs like this: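 Filter-based scintillation readout of radioligand displacement, 4 h, using membranes from human astrocytoma cells. Actives from a 25 uM duplicate screen were retested in concentration-response (top 50 uM) relative to DMSO baseline.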

The target of test [5] is human Adrenergic, Beta 3 Receptor (Adrb3), ADRB3 (gene 155) (UniProt P13945). Description: NVS_GPCR_hAdrb3: NovaScreen (NVS) G Protein-Coupled Receptor Assay for human Adrenergic, Beta 3 Receptor (Adrb3) (AID 2283262). An outline of the steps: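 A cell-free filter binding assay read by scintillation counting, with displacement of a specific radioligand measured after 1 hour. The receptor source was SK-N-MC extracts (cells pretreated with isoproterenol and 8-bromo-cAMP). Compounds were first tested at 25 uM in duplicate and then in concentration series.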
Chain of human Adrenergic, Beta 3 Receptor (Adrb3), ADRB3 (gene 155) (P13945 whole entry, looked up): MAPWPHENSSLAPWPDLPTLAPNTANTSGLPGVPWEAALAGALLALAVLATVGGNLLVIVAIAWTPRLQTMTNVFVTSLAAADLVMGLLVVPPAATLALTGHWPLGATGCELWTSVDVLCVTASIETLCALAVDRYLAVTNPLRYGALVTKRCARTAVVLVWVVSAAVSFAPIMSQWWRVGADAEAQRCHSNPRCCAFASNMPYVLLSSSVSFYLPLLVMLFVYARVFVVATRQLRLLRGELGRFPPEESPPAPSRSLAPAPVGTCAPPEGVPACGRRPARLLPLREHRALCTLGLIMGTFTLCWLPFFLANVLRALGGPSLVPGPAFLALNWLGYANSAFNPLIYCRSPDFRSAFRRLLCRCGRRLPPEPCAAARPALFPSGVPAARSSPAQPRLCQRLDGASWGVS

The target of test [6] is human Adrenergic, Beta 1 Receptor (Adrb1), ADRB1 (gene 153) (UniProt P08588). Kind of test: NVS_GPCR_hAdrb1: NovaScreen (NVS) G Protein-Coupled Receptor Assay for human Adrenergic, Beta 1 Receptor (Adrb1) (AID 2283258). An outline of the steps: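 Membranes/protein extracted from human neuroepithelioma cells, radioligand competition binding read by filtration and scintillation 2 h post-dose. Single 25 uM duplicate screen, then concentration-response follow-up; DMSO as negative control.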

The target of test [7] is human Adrenergic, Alpha 2c Receptor (Adra2C), ADRA2C (gene 152) (UniProt P18825). Description: NVS_GPCR_hAdra2C: NovaScreen (NVS) G Protein-Coupled Receptor Assay for human Adrenergic, Alpha 2c Receptor (Adra2C) (AID 2283259). An outline of the steps:
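Screened first in duplicate at 25 uM, with actives then run as concentration series. Membranes from Sf9 cells were exposed for 1 h, and displacement of radioligand was counted after filtration, using DMSO as baseline.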

In test [8] the target is human Dopamine Receptor D2 (DRD2), DRD2 (gene 1813) (UniProt P14416). Description: NVS_GPCR_hDRD2s: NovaScreen (NVS) G Protein-Coupled Receptor Assay for human Dopamine Receptor D2 (DRD2) (AID 2283266). An outline of the steps:
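Test compound (25 uM, duplicate in the primary screen; concentration series at follow-up) competed with radioligand for human DRD2 in CHO-derived membrane protein. Filter-based scintillation counting was done 1.5 hours after dosing, with loss of signal analysed against DMSO.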

Test [9] addresses human Histamine 1 Receptor (H1), HRH1 (gene 3269) (UniProt P35367). Kind of test: NVS_GPCR_hH1: NovaScreen (NVS) G Protein-Coupled Receptor Assay for human Histamine 1 Receptor (H1) (AID 2283268). An outline of the steps:
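Filter-based scintillation detection of radioligand binding to human H1, 1 h incubation; chemicals screened in duplicate at 25 uM, then concentration-response; signal loss relative to DMSO taken as activity.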

Test [10] deals with Muscarinic acetylcholine receptor M3 (Homo sapiens) (UniProt P20309). Kind of test: NVS_GPCR_hM3: NovaScreen (NVS) G Protein-Coupled Receptor Assay for human Muscarinic, M3 Receptor (AID 2283272). An outline of the steps: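 Radioligand displacement binding on human M3 receptor in CHO-derived membranes, 1 h incubation, filter-based scintillation counting. Primary screen in duplicate at 25 uM; actives followed up in concentration series; loss of signal versus DMSO.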
Chain of Muscarinic acetylcholine receptor M3 (Homo sapiens) (P20309 whole entry, looked up): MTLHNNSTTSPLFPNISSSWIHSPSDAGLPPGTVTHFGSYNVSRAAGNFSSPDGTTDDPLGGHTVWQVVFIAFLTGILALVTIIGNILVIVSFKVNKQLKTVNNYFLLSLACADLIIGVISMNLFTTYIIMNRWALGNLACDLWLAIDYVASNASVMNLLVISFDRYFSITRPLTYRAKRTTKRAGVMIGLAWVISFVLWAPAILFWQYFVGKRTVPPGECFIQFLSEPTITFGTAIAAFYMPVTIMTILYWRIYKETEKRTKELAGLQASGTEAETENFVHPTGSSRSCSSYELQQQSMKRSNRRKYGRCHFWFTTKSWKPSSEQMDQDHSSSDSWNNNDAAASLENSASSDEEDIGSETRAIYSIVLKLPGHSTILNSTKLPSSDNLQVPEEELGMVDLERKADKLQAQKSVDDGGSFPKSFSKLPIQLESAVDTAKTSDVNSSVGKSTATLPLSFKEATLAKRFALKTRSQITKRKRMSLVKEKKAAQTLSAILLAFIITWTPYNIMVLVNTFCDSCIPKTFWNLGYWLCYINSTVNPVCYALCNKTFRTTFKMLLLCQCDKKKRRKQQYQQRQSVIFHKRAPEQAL

For test [11], the target named is human Muscarinic, M4 Receptor, CHRM4 (gene 1132) (UniProt P08173). Description: NVS_GPCR_hM4: NovaScreen (NVS) G Protein-Coupled Receptor Assay for human Muscarinic, M4 Receptor (AID 2283274). In short, it runs like this:
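Filter-based scintillation counting of radioligand bound to CHO-expressed human M4 preparations after 1 h; loss of signal fitted versus DMSO. Initial duplicate testing at 25 uM, concentration-response follow-up for actives.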

Test [12] addresses D(1A) dopamine receptor (Homo sapiens) (UniProt P21728). Description: NVS_GPCR_hDRD1: NovaScreen (NVS) G Protein-Coupled Receptor Assay for human Dopamine Receptor D1 (DRD1) (AID 2283269). In short, it runs like this:
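Radioligand displacement binding on membranes/protein extracted from HEK293 expressing human D1, cell-free; read 1 h after dosing by filter-based scintillation counting. Primary screen in duplicate at 25 uM, actives followed up in concentration series; signal loss versus DMSO baseline.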

The target in test [13] is Muscarinic acetylcholine receptor M1 (Homo sapiens) (UniProt P11229). Kind of test: NVS_GPCR_hM1: NovaScreen (NVS) G Protein-Coupled Receptor Assay for human Muscarinic, M1 Receptor (AID 2283270). An outline of the steps:
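Actives from a duplicate 25 uM single-point screen were retested in concentration series. Binding measured as displacement of a radioligand from CHO-derived receptor preparation, 1 h incubation, filtration and scintillation counting, analysed as signal loss against DMSO.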

In test [14] the target is Muscarinic acetylcholine receptor M5 (Homo sapiens) (UniProt P08912). Kind of test: NVS_GPCR_hM5: NovaScreen (NVS) G Protein-Coupled Receptor Assay for human Muscarinic, M5 Receptor (AID 2283275). An outline of the steps: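 Chemicals passing a primary duplicate screen at 25 uM were run as singleton concentration series, maximum 50 uM. Displacement of a specific radioligand from CHO-extracted receptor was read by filter scintillation after 1 h, relative to DMSO.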
Chain of Muscarinic acetylcholine receptor M5 (Homo sapiens) (P08912 whole entry, looked up): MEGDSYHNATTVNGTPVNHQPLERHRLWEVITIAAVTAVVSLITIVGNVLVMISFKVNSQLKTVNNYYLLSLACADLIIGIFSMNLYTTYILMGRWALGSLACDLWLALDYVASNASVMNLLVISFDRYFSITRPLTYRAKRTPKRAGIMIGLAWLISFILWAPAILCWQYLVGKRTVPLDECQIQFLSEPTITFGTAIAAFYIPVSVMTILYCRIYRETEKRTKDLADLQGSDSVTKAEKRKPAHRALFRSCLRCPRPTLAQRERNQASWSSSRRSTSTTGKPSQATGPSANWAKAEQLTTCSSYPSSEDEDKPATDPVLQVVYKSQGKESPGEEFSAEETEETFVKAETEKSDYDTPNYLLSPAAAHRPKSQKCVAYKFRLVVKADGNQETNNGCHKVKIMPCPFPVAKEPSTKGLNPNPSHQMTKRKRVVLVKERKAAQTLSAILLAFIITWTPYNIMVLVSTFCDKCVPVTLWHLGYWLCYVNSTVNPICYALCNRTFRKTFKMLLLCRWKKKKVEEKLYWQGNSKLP

The target in test [15] is human Neuropeptide Receptor Y1 (NPY1), NPY1R (gene 4886) (UniProt P25929). Description: NVS_GPCR_hNPY1: NovaScreen (NVS) G Protein-Coupled Receptor Assay for human Neuropeptide Receptor Y1 (NPY1) (AID 2283276). In short, it runs like this: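 Displacement of specific radioligand from NPY1 receptor of SK-N-MC origin, read by filtration and scintillation after 1 h. Compounds first tested at 25 uM in duplicate, then actives in concentration series; signal loss relative to DMSO.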

The target in test [16] is Neuropeptide Y receptor type 2 (Homo sapiens) (UniProt P49146). Description: NVS_GPCR_hNPY2: NovaScreen (NVS) G Protein-Coupled Receptor Assay for human Neuropeptide Receptor Y2 (NPY2) (AID 2283277). In short, it runs like this:
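Chemicals were first tested in duplicate at 25 uM, then actives in singleton concentration series to 50 uM. Tracer binding to SK-N-MC-derived protein measured cell-free after 1 h via filter scintillation; signal loss relative to DMSO.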

For test [17], the target named is human Adrenergic, Alpha 2A Receptor (Adra2A), ADRA2A (gene 150) (UniProt P08913). Kind of test: NVS_GPCR_hAdra2A: NovaScreen (NVS) G Protein-Coupled Receptor Assay for human Adrenergic, Alpha 2A Receptor (Adra2A) (AID 2283257). In short, it runs like this: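 Displacement of a specific radioligand from HT29 membrane protein was counted by filter scintillation after 1 h. Compounds were screened in duplicate at 25 uM, and actives were retested in concentration series. Fitting was positive-direction against DMSO.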

Test [18] deals with human Leukotriene B4 Receptor 1 (LTB4-BLT1), LTB4R (gene 1241) (UniProt Q15722). Description: NVS_GPCR_hLTB4_BLT1: NovaScreen (NVS) G Protein-Coupled Receptor Assay for human Leukotriene B4 Receptor 1 (LTB4-BLT1) (AID 2283271). An outline of the steps:
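Cell-free human neutrophil receptor preparation, 1 h exposure, radioligand binding read by filter scintillation counting. Single 25 uM duplicate screen, then concentration series topping at 50 uM; binding loss scored against DMSO baseline.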

Chain of human Endothelin Receptor Type B (ETB), EDNRB (gene 1910) (P24530 whole entry, looked up): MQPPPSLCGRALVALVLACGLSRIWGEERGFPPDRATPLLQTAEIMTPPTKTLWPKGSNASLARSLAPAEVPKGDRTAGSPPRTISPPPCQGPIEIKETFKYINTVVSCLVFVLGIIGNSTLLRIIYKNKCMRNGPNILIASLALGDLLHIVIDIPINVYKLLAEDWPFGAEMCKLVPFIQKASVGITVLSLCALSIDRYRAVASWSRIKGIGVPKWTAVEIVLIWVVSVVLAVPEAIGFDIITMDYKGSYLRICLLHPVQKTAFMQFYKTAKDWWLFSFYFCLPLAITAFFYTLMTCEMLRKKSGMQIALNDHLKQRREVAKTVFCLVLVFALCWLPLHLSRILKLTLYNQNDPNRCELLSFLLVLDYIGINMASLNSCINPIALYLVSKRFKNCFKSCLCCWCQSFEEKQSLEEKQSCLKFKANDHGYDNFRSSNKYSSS
Chain of human Dopamine Receptor D2 (DRD2), DRD2 (gene 1813) (P14416 whole entry, looked up): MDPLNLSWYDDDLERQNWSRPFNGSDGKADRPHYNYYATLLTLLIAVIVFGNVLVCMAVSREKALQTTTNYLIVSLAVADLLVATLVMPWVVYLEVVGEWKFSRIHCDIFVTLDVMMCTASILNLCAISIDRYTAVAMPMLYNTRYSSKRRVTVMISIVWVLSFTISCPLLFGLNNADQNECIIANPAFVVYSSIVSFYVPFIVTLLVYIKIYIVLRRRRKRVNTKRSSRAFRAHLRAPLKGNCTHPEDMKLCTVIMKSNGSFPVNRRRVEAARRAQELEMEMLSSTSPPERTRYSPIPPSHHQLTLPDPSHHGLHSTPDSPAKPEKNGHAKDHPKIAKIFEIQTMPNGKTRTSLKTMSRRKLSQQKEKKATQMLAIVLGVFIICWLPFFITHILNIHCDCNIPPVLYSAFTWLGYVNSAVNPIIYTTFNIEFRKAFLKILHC
Chain of human Neurokinin, NK2 Receptor, TACR2 (gene 6865) (P21452 whole entry, looked up): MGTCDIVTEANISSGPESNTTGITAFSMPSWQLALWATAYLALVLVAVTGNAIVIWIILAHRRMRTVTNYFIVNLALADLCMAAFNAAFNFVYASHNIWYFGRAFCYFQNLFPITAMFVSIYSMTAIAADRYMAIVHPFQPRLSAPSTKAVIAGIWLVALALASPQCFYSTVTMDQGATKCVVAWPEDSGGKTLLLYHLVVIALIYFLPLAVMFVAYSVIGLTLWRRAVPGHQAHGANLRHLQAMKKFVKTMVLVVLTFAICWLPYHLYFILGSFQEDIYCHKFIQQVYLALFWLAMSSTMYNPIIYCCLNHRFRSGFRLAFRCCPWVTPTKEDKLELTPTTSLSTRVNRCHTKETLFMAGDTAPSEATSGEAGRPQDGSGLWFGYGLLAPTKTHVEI
Chain of human Adrenergic, Alpha 2c Receptor (Adra2C), ADRA2C (gene 152) (P18825 whole entry, looked up): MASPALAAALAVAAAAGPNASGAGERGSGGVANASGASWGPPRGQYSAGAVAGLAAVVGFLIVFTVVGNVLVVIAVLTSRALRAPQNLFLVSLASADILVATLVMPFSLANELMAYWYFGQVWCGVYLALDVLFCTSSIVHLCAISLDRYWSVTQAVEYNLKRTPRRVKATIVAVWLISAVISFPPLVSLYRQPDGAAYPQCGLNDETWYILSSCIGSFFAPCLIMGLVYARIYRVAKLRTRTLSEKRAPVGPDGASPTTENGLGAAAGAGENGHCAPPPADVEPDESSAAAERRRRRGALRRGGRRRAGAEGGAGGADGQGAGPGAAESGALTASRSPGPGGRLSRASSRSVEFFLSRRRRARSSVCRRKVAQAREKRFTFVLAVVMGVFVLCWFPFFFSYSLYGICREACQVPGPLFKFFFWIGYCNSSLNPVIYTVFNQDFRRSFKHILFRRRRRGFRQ
Chain of human Histamine 1 Receptor (H1), HRH1 (gene 3269) (P35367 whole entry, looked up): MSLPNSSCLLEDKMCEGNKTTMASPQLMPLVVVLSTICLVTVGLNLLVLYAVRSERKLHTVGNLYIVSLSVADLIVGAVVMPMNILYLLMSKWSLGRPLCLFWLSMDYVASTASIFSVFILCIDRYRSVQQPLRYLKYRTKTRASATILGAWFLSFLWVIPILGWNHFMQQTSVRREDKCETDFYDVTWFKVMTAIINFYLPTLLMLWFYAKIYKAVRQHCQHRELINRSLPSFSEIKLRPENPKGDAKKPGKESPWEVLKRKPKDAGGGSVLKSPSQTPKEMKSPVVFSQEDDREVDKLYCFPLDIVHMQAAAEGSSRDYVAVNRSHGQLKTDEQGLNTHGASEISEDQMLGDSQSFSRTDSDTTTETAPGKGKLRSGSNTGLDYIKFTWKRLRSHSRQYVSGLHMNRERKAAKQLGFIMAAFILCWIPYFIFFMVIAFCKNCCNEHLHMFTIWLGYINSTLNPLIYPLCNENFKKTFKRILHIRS
Chain of human Muscarinic, M4 Receptor, CHRM4 (gene 1132) (P08173 whole entry, looked up): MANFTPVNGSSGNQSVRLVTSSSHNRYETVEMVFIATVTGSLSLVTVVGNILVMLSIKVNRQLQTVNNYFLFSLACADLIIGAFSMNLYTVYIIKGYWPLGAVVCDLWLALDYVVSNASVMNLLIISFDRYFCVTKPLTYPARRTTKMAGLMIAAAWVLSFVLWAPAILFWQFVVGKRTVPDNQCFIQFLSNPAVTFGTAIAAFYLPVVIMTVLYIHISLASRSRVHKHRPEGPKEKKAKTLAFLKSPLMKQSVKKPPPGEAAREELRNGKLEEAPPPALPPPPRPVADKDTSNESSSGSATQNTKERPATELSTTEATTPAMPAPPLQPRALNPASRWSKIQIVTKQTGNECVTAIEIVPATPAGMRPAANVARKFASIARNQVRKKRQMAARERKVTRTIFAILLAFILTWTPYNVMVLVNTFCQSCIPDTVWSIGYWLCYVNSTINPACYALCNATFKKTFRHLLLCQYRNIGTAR
Chain of human Leukotriene B4 Receptor 1 (LTB4-BLT1), LTB4R (gene 1241) (Q15722 whole entry, looked up): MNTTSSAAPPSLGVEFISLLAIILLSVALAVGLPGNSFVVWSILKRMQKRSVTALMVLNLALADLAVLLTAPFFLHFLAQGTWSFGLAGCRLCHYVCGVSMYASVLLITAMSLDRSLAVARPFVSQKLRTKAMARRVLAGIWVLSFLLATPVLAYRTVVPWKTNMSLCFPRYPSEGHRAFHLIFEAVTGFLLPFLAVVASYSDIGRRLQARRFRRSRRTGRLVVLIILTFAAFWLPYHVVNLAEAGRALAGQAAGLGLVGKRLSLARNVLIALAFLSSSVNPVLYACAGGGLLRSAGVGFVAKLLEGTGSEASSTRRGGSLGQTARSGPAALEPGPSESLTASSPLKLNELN

Turning to `Oc1ccc2ccccc2c1`, in [1], the result was inactive.

Turning to `O=CCCCC=O`, the outcome in test [2] was inactive.

With `CN(C[C@@H](CC[N+]12CCC(C3CCCCC3)(CC1)CC2)c1ccc(Cl)c(Cl)c1)C(=O)c1cc(C(F)(F)F)cc(C(F)(F)F)c1`, the AC50 in [3] was 33.1 µM (active); in [2], 0.0311 µM (active). In addition, the result in test [4] was inactive.

Regarding `O=C(O)Cc1cc(I)c(Oc2ccc(O)c(I)c2)c(I)c1`, the compound was called inactive in [4].

Regarding `CCCCOC(=O)CC(CC(=O)OCCCC)(OC(C)=O)C(=O)OCCCC`, in [5], the result was inactive.

`CCCCCCCCOC(=O)c1cc(O)c(O)c(O)c1`: the half-maximal activity concentration (AC50) in test [6] is 22.6 µM (active); in test [7] it was 11.8 µM (active); in test [8] it was 25 µM (active); in [9], 42.8 µM (active); in test [11], 8.67 µM (active); in [2] it was 7.2 µM (active). The outcome in [10] was inactive.

On to `CCCCCCCCCCCC[N+](C)(C)C`, for which the AC50 is 25 µM (active) in [5]; 13 µM (active) in [8]; 15.7 µM (active) in [9]; 16.1 µM (active) in test [12]; 4.64 µM (active) in test [13]; 3.43 µM (active) in test [10]. The AC50 is 2.77 µM (active) in test [11]; 1.93 µM (active) in [14]; 16 µM (active) in test [15]; 38.9 µM (active) in test [16]; 18.6 µM (active) in test [2].

As to `COc1cc(C(=O)NC2CCN(C)CC2)ccc1Nc1ncc2c(n1)N(C1CCCC1)CC(F)(F)C(=O)N2C`, the AC50 in test [17] is 14 µM (active); in test [7] it was 6.01 µM (active); in [9], 2.74 µM (active); in test [13], 5.54 µM (active); in test [11], 16.7 µM (active); in test [14] it was 11.9 µM (active). The compound was classed as inactive in test [8] and in test [2].

Regarding `CC(C)(C)c1csc(-c2cc3cc(OCc4ccccc4CC(=O)O)ccc3o2)n1`, the call in [6], in test [3] and in test [18] was inactive.

On to `CCCCCc1ccc(N)cc1`, for which, in [4], the outcome was inactive.

For `Cc1cc2c(cc1C(F)(F)F)N(C(=O)Nc1ccc(Oc3cccnc3C)nc1)CC2`, in test [8], the AC50 was 0.0486 µM (active).

Turning to `Cc1ccc2oc(CN(Cc3ccccc3)C(=O)Nc3c(F)cc(F)cc3F)c(-c3ccc(Cl)cc3)c2c1`, in test [18], the call was inactive.

On to `Cc1occc1C(=O)Nc1ccc(C(=O)N2CCC(F)(F)/C(=C\C(=O)N3CCC(N4CCCCC4)CC3)c3ccccc32)cc1`, for which the AC50 in test [17] is 3.18 µM (active); in test [7], 1.03 µM (active); in test [9], 0.148 µM (active); in test [11], 7.11 µM (active); in test [14] it was 5.91 µM (active). In addition, in [5], the outcome was inactive.

These data come from PubChem BioAssay (EPA / NIEHS).
